Measured values as given in PubChem BioAssay (NCI).
Compounds without any hit were thinned out: in the full panel of roughly 79,000, 15% have a hit. Activity calls are given as the source filed them. Rule as the data show it: active = growth inhibition above about 70%; inactive = the rest.

Assay: NCI Yeast Anticancer Drug Screen. Data for the rad50EPP+ strain (AID 151);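 also: 0% = growth of vehicle-treated control cultures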
Details: S. cerevisiae rad50 mutant strain, active compounds read high
Experimental: Growth inhibition of yeast strains with defined genetic alterations is measured as a screen for potential anti-cancer activity. Selected strains with alterations in DNA damage repair or cell cycle control were exposed to compounds and growth inhibition was measured relative to vehicle treated controls. The strain used in this assay is rad50EPP+

Measured: growth inhibition

CCCCC(=O)c1c(O)nc2sccn2c1=O
inactive: at 1.2 µM 2% | at 3.7 µM 7% | at 11.0 µM 58%
active: at 33.0 µM 94% | at 100.0 µM 95%

O=C1C(Cl)=C(Cl)C(Cl)(Cl)C(Cl)C1(Cl)Cl (stereo not given)
active: at 33.0 µM 90% | at 100.0 µM 99%
inactive: at 1.2 µM 20% | at 3.7 µM 34% | at 11.0 µM 58%

Cc1cc(Cl)ccc1NC(=O)/C(Cl)=C1/Sc2ccccc2NC1=O
inactive: at 1.2 µM 1% | at 3.7 µM 4% | at 11.0 µM 7% | at 33.0 µM 8% | at 100.0 µM 2%

Oc1ccccc1N=Cc1ccc(Cl)cc1
inactive: at 1.2 µM 6% | at 3.7 µM 21% | at 11.0 µM 35% | at 33.0 µM 52% | at 100.0 µM 59%

C=C(C)[C@@H]1CCc2c(O)c(O)c(=O)cc(C)c2C1
inactive: at 1.2 µM -3% | at 3.7 µM 8% | at 11.0 µM 39% | at 33.0 µM 68%
active: at 100.0 µM 98%

CCOC(=O)C1=C(C)NC(C)=C(C(=O)OCC)C1c1ccccc1Cl
inactive: at 1.2 µM -5% | at 3.7 µM 13% | at 11.0 µM 9% | at 33.0 µM 17% | at 100.0 µM 26%

CCOC(=O)c1csc(Br)n1
inactive: at 1.2 µM -2% | at 3.7 µM 4% | at 11.0 µM -2% | at 33.0 µM 0% | at 100.0 µM -4%

c1ccc2c(c1)Cn1c-2nc2ccccc21
active: at 100.0 µM 95%
inactive: at 1.2 µM 2% | at 3.7 µM -4% | at 11.0 µM 8% | at 33.0 µM 62%
